The source made the active and inactive calls.
Assays:
[1] = tested on: PRMT1 (protein arginine N-methyltransferase 1); assay: PRMT1 binders on small-molecule microarrays, primary screen, biochemical, small-molecule microarray, 635 nm fluorescence (AID 1088); conditions: small-molecule microarray binding, higher = more signal;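 note: binding of Prmt1 protein to compounds spotted on small-molecule microarray slides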
[2] = yeast growth modulation, basal conditions, primary screen, YJM789 clinical isolate, OD600, 24 h (AID 1089);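 note: growth of clinical yeast isolate S. cerevisiae YJM 789 seeded 1000 cells per well; test concentration not given here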; conditions: S. cerevisiae YJM789 growth, higher = more signal, called active from +8 up or from −8 down
[3] = fission yeast growth modulation, primary screen, strain 972, OD600, 24 h, no modulator (AID 1090);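 note: basal condition with compound alone and no growth modifier present; test concentration not given here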; conditions: S. pombe 972 growth, higher = more signal, called active from +8 up or from −8 down
[4] = S. cerevisiae growth modulation with rapamycin, primary screen, strain BY4716, OD600, 96 h (AID 1091); conditions: higher = more signal, called active from +8 up or from −8 down; note: test concentration not given here
[5] = target: Torsin-1A-interacting protein 2 (Homo sapiens) (UniProt Q8NFQ8); assay: LULL1 binders on small-molecule microarray, primary screen, cell lysate, human LULL1 lysate, 635/667 nm fluorescence (AID 1092); conditions: hLULL1 lysate binding, 635 nm fluorescence, higher = more signal;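 note: probe is lysate of COS7 cells overexpressing human LULL1; score merges per-feature 667 nm fluorescence with signal-to-noise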
Sequence of Torsin-1A-interacting protein 2 (Homo sapiens) (Q8NFQ8 whole entry, looked up): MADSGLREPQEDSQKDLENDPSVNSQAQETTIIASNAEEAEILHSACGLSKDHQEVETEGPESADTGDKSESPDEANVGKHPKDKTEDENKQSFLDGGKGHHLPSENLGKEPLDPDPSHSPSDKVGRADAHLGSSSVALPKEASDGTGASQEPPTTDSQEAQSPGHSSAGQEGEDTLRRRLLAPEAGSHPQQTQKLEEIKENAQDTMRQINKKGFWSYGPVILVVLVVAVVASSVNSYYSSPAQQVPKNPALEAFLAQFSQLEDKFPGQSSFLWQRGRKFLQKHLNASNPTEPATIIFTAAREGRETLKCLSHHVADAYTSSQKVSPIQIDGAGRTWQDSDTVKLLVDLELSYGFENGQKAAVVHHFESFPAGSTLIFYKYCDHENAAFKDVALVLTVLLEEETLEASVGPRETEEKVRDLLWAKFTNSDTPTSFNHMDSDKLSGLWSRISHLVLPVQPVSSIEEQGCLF

[6] = E. coli growth modulation, two-sided OD650, primary screen, E. coli filamentation project, strain DRC41, 24 h (AID 1093); conditions: OD650, 24 h, higher = more signal, called active from +8 up or from −8 down;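 note: MC1000 strain lacking acrAB efflux and sulA so SOS filamentation is blocked; test concentration not given here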
[7] = small-molecule microarray binders of probe aLefty2, primary screen, biochemical, biotinylated probe, 635/667 nm fluorescence (AID 1094); conditions: higher = more signal;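 note: score merges spot fluorescence near 667 nm with spot signal-to-noise ratio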
[8] = tested on: Noggin (protein binding on small-molecule microarray); assay: Noggin binders on small-molecule microarray, primary screen, biochemical, 635/667 nm fluorescence (AID 1095); conditions: 635 nm fluorescence, higher = more signal;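 note: score merges 667 nm feature fluorescence with signal to noise over triplicate slides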
[9] = target: Neurogenic locus notch homolog protein 3 (Homo sapiens) (UniProt Q9UM47); assay: NOTCH3 binders on small-molecule microarray, primary screen, biochemical, 635/667 nm fluorescence (AID 1096); conditions: NOTCH3 binding, 635 nm fluorescence, higher = more signal
Sequence of Neurogenic locus notch homolog protein 3 (Homo sapiens) (Q9UM47 whole entry, looked up): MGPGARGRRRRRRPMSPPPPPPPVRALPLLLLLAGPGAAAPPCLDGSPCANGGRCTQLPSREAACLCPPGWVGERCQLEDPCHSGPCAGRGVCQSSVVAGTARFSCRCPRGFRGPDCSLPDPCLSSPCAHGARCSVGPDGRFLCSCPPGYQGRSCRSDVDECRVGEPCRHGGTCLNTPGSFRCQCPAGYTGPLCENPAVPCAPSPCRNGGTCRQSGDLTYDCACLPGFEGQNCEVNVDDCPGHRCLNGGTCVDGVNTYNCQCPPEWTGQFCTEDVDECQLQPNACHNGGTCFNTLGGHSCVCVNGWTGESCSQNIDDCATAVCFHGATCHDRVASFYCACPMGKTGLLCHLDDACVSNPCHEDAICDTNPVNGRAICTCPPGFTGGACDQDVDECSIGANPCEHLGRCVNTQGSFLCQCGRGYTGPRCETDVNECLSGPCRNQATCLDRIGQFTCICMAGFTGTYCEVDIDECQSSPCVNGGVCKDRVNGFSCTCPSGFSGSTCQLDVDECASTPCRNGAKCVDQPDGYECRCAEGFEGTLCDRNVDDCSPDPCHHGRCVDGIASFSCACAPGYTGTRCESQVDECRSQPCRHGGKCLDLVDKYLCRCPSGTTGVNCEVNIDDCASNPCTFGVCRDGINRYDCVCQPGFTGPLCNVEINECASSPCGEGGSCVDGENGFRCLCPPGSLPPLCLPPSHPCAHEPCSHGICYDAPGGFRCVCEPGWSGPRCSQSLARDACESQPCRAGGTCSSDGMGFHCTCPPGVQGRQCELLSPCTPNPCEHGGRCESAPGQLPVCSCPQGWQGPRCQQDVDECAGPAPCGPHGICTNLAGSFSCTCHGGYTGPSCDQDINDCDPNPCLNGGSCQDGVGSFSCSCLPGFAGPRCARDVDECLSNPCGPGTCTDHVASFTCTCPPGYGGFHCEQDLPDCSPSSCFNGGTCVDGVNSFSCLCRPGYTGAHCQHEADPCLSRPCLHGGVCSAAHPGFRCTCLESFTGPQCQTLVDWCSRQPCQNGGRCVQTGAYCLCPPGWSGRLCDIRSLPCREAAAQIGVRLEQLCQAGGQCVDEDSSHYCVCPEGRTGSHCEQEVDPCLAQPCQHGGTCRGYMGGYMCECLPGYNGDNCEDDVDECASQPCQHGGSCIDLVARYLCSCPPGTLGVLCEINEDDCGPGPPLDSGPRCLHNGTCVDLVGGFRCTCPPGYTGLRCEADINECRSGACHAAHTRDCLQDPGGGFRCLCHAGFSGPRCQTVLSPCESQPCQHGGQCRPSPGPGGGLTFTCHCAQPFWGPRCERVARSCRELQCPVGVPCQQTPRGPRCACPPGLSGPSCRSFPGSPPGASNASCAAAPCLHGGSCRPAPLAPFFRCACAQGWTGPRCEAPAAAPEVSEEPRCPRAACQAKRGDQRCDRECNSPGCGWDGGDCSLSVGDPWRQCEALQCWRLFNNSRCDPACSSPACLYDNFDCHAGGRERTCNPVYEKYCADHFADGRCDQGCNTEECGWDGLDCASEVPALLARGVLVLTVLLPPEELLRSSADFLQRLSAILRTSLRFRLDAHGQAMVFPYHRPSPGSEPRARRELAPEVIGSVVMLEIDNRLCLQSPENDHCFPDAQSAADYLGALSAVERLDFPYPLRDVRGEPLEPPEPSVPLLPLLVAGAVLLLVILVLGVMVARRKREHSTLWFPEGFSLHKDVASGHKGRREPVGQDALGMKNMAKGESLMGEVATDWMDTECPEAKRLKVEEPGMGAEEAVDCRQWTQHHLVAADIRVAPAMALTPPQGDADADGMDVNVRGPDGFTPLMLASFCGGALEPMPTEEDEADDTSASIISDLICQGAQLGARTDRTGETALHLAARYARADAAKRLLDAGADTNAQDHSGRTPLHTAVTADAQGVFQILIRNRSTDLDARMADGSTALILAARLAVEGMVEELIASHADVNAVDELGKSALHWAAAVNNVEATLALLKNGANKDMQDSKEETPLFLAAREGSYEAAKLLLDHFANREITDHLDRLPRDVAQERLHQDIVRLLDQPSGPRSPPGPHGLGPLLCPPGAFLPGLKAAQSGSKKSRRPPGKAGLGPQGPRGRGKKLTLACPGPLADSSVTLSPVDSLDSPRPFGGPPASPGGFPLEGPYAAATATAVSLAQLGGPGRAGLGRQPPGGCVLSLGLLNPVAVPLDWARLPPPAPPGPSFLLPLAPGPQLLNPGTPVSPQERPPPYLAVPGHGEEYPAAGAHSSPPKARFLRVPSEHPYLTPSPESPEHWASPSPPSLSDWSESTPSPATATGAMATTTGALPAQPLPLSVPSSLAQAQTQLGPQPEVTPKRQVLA

[10] = small-molecule microarray binders of probe aEGFR, primary screen, biochemical, biotinylated probe, 635/667 nm fluorescence (AID 1097); conditions: higher = more signal;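 note: probe is a biotinylated anti-EGFR antibody binding compounds printed on slides; score combines fluorescence near 667 nm and signal to noise of each spot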
[11] = tested on: Plasmodium falciparum Sir2 (PF13_0152, Sir2A); assay: pfSir2 binders on small-molecule microarrays, primary screen, biochemical, small-molecule microarray, 635 nm fluorescence (AID 1098); conditions: small-molecule microarray binding, fluorescence 635 nm; higher = more signal;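 note: score merges spot fluorescence intensity with its signal-to-noise ratio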
[12] = small-molecule microarray binders of probe aDKK1, primary screen, biochemical, biotinylated probe, 635/667 nm fluorescence (AID 1099); conditions: higher = more signal;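 note: score merges 667nm spot fluorescence with signal to noise across triplicate slides; reference of the scale not given here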
[13] = small-molecule microarray binders of probe aCHRDL2, primary screen, biochemical, biotinylated probe, 635/667 nm fluorescence (AID 1100); conditions: higher = more signal
[14] = splicing luciferase reporter signal modulators, primary screen, spliceosome inhibition project, cell-based, HEK293, splice +/- reporter (AID 1101); conditions: luminescence, 24 h, higher = more signal, called active from +8 up or from −8 down;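 note: HEK293 cells carrying a splicing-competent luciferase reporter gene; test concentration not given here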
[15] = target: Fibroblast growth factor 10 (Homo sapiens) (UniProt O15520); assay: FGF10 binders on small-molecule microarrays, primary screen, biochemical, small-molecule microarray, 635 nm fluorescence (AID 1102); conditions: FGF10 binding, fluorescence 635 nm, higher = more signal
Sequence of Fibroblast growth factor 10 (Homo sapiens) (O15520 whole entry, looked up): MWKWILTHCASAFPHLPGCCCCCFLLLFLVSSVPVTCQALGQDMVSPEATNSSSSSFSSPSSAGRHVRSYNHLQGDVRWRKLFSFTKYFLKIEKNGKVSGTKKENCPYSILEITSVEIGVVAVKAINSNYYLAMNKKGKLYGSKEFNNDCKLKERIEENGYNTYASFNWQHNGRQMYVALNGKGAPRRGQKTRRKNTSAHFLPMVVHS

[16] = tested on: glycogen synthase kinase-3 (GSK3A per assay name; protocol says GSK3B); assay: GSK3 binders on small-molecule microarrays, primary screen, biochemical, small-molecule microarray, 635 nm fluorescence, GSK3A (AID 1103); conditions: small-molecule microarray binding, fluorescence 635 nm; higher = more signal; note: the record names both GSK3A and GSK3B
[17] = target: Epidermal growth factor receptor (Homo sapiens) (UniProt P00533); assay: EGFR binders on small-molecule microarrays, primary screen, biochemical, small-molecule microarray, 635 nm fluorescence (AID 1104); conditions: EGFR binding, higher = more signal;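 note: score merges 667 nm emission intensity with spot signal to noise over triplicate slides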
Sequence of Epidermal growth factor receptor (Homo sapiens) (P00533 whole entry, looked up): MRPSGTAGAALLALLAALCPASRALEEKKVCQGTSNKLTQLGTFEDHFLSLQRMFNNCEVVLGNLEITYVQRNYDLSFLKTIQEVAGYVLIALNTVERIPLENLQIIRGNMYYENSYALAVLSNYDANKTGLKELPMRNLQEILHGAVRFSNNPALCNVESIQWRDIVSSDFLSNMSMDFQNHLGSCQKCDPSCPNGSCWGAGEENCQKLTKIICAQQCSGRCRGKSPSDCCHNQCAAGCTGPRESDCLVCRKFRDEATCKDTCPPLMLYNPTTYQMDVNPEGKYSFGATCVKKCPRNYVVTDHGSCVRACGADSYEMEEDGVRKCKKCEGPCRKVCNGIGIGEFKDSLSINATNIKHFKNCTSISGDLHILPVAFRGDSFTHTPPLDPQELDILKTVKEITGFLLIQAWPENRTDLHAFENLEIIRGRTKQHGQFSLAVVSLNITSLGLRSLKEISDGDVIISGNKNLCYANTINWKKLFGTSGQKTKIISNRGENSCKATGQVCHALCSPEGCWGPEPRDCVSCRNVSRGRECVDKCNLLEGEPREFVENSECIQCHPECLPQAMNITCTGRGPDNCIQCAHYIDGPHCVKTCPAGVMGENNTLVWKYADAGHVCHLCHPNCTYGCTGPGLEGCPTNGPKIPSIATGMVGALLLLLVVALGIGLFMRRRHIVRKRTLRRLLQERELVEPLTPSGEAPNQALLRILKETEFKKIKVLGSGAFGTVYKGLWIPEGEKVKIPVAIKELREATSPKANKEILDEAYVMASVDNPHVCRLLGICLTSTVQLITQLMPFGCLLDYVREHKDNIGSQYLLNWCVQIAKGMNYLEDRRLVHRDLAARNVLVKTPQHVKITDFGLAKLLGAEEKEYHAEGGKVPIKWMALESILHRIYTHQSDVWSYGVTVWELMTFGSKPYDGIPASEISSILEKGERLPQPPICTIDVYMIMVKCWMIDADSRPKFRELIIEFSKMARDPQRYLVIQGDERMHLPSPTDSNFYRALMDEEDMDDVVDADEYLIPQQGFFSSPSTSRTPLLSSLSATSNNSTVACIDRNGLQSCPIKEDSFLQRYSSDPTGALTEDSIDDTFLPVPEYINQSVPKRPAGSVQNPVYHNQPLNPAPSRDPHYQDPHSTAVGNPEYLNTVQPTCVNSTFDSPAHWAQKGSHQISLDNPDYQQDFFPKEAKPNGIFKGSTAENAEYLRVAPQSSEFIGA

[18] = target: Follistatin-related protein 3 (Homo sapiens) (UniProt O95633); assay: FSTL3 binders on small-molecule microarrays, primary screen, biochemical, small-molecule microarray, 635 nm fluorescence (AID 1105); conditions: FSTL3 binding, higher = more signal;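 note: score merges emission near 667 nm and signal to noise per printed spot across three slides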
Sequence of Follistatin-related protein 3 (Homo sapiens) (O95633 whole entry, looked up): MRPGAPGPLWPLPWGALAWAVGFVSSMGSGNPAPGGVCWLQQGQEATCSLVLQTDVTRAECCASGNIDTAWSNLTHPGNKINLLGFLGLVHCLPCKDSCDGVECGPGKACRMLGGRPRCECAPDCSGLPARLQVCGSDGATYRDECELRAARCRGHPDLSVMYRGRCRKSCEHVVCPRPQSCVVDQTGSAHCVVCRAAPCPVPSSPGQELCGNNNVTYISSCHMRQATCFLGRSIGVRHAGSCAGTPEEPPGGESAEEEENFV

[19] = target: Dickkopf-related protein 1 (Homo sapiens) (UniProt O94907); assay: DKK1 binders on small-molecule microarrays, primary screen, biochemical, small-molecule microarray, 635 nm fluorescence scan (AID 1106); conditions: DKK1 binding, higher = more signal;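 note: score merges emission near 667 nm with signal to noise over three replicate slides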
Sequence of Dickkopf-related protein 1 (Homo sapiens) (O94907 whole entry, looked up): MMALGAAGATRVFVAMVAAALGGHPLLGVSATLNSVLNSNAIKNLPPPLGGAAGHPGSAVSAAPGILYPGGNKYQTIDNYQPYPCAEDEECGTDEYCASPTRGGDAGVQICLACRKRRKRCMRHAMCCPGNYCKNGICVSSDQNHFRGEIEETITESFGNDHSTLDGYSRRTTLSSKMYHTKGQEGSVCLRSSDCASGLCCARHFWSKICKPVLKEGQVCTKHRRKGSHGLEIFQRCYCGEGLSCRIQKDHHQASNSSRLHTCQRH

[20] = tested on: Inhibin beta A chain (activin A); assay: INHBA (activin A) binders on microarrays, primary screen, biochemical, small-molecule microarray, 635 nm fluorescence scan (AID 1107); conditions: small-molecule microarray binding, higher = more signal;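 note: mouse activin A protein probed at 4.33 µg/mL on printed slides; score merges bound-protein fluorescence near 667 nm with spot signal-to-noise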

SMILES: COC(=O)[C@@]1(Cc2ccccc2)[C@H]2c3cc(C(=O)N4CCCC4)n(Cc4nc5ccccc5[nH]4)c3C[C@H]2CN1C(=O)c1ccccc1
- composite z-score [1]: 1.54
- z-score [2]: -0.0672 (inactive)
- z-score [3]: 0.193 (inactive)
- z-score [4]: 1.63 (inactive)
- composite z-score [5]: 3.82
- z-score [6]: 0.0607 (inactive)
- composite z-score [7]: 0.746
- composite z-score [8]: -0.192
- composite z-score [9]: 1.11
- composite z-score [10]: 0.13
- composite z-score [11]: 0.844
- composite z-score [12]: 1.1
- composite z-score [13]: 1.36
- z-score [14]: -1.52 (inactive)
- composite z-score [15]: 0.0471
- composite z-score [16]: 1.19
- composite z-score [17]: -0.361
- composite z-score [18]: 1.09
- composite z-score [19]: -0.137
- composite z-score [20]: 0.831

SMILES: O=C1OCCC/C=C\[C@H]2OC34C=CCN(CCN5CCOCC5)C(=O)[C@H]3N(CCCO)C(=O)[C@@H]4C12 (stereo not given in full)
- composite z-score [1]: -0.622
- z-score [2]: -1.35 (inactive)
- z-score [3]: -0.632 (inactive)
- z-score [4]: -0.595 (inactive)
- composite z-score [5]: 3.54
- z-score [6]: -0.44 (inactive)
- composite z-score [7]: -0.381
- composite z-score [8]: -0.813
- composite z-score [9]: -0.93
- composite z-score [10]: -0.199
- composite z-score [11]: 1.37
- composite z-score [12]: -0.199
- composite z-score [13]: 0.0663
- z-score [14]: 0.106 (inactive)
- composite z-score [15]: 0.0487
- composite z-score [16]: -0.0632
- composite z-score [17]: -0.708
- composite z-score [18]: -0.621
- composite z-score [19]: -0.298
- composite z-score [20]: 0.576

SMILES: CCCC#C[Si](O[C@H](CC)c1cn([C@H](CO)Cc2ccccc2)nn1)(C(C)C)C(C)C
- composite z-score [1]: 0.869
- z-score [2]: -0.843 (inactive)
- z-score [3]: -10.7 (active)
- z-score [4]: -2.6 (inactive)
- composite z-score [5]: 1.48
- z-score [6]: 0.858 (inactive)
- composite z-score [7]: 0.0166
- composite z-score [8]: 0.681
- composite z-score [9]: 0.584
- composite z-score [10]: -0.0563
- composite z-score [11]: 0.947
- composite z-score [12]: 0.111
- composite z-score [13]: -0.467
- z-score [14]: -0.118 (inactive)
- composite z-score [15]: 0.955
- composite z-score [16]: 0.379
- composite z-score [17]: 0.371
- composite z-score [18]: 1.15
- composite z-score [19]: 0.82
- composite z-score [20]: -0.253

SMILES: C=C(CCCC)C(=O)CC[C@H](OC(C)=O)c1cccc(OCCO)c1
- composite z-score [1]: 0.554
- z-score [2]: 0.292 (inactive)
- z-score [3]: -1.84 (inactive)
- z-score [4]: -0.303 (inactive)
- composite z-score [5]: -0.348
- z-score [6]: 0.787 (inactive)
- composite z-score [7]: -0.215
- composite z-score [8]: -0.848
- composite z-score [9]: -0.216
- composite z-score [10]: -0.363
- composite z-score [11]: 0.707
- composite z-score [12]: -0.409
- composite z-score [13]: -0.193
- z-score [14]: 1.01 (inactive)
- composite z-score [15]: -0.633
- composite z-score [16]: -0.654
- composite z-score [17]: -0.961
- composite z-score [18]: -0.794
- composite z-score [19]: -0.759
- composite z-score [20]: -0.162

SMILES: C[N+](C)(C)CCCCNC(=O)[C@H]1C[C@H]2C(=O)N[C@@H](Cc3ccccc3)C(=O)N2[C@H]1c1ccc(O)cc1
- composite z-score [1]: 0.684
- z-score [2]: 1.1 (inactive)
- z-score [3]: -0.0797 (inactive)
- z-score [4]: -1.15 (inactive)
- composite z-score [5]: -0.114
- z-score [6]: 0.282 (inactive)
- composite z-score [7]: -0.108
- composite z-score [8]: 1.69
- composite z-score [9]: 0.471
- composite z-score [10]: -0.112
- composite z-score [11]: 0.137
- composite z-score [12]: -0.0123
- composite z-score [13]: -0.0505
- z-score [14]: 0.0946 (inactive)
- composite z-score [15]: 0.612
- composite z-score [16]: 0.0215
- composite z-score [17]: 0.231
- composite z-score [18]: 0.953
- composite z-score [19]: 1.22
- composite z-score [20]: 0.859

SMILES: COC(=O)[C@@]1(Cc2ccc(OC)cc2)[C@H]2c3cc(C(=O)N4CCCC4)n(Cc4ccc(OC)c(OC)c4)c3C[C@H]2CN1C(=O)c1ccccc1
- composite z-score [1]: 0.929
- z-score [2]: -0.515 (inactive)
- z-score [3]: 0.835 (inactive)
- z-score [4]: 1.18 (inactive)
- composite z-score [5]: 3.36
- z-score [6]: -0.148 (inactive)
- composite z-score [7]: 1.2
- composite z-score [8]: 0.793
- composite z-score [9]: 1.11
- composite z-score [10]: 0.889
- composite z-score [11]: 1.04
- composite z-score [12]: 1.56
- composite z-score [13]: 0.9
- z-score [14]: -1.81 (inactive)
- composite z-score [15]: 0.784
- composite z-score [16]: 1.17
- composite z-score [17]: 1.34
- composite z-score [18]: 1.42
- composite z-score [19]: 0.56
- composite z-score [20]: 1.01

SMILES: CCCCc1cn(C[C@H](Cc2ccccc2)NC(=O)N[C@H](CO)CCc2oc(C(C)=O)c(C(=O)OC)c2C(=O)OC)nn1
- composite z-score [1]: 1.54
- z-score [2]: -0.425 (inactive)
- z-score [3]: -0.0326 (inactive)
- z-score [4]: -0.173 (inactive)
- composite z-score [5]: 1.7
- z-score [6]: 0.0003 (inactive)
- composite z-score [7]: 0.165
- composite z-score [8]: 1.14
- composite z-score [9]: 1.1
- composite z-score [10]: 0.114
- composite z-score [11]: 0.595
- composite z-score [12]: -0.164
- composite z-score [13]: -0.22
- z-score [14]: -0.949 (inactive)
- composite z-score [15]: 1.04
- composite z-score [16]: 1.02
- composite z-score [17]: 0.717
- composite z-score [18]: 1.4
- composite z-score [19]: 0.485
- composite z-score [20]: -0.0075

SMILES: [N-]=[N+]=NCc1ccccc1[C@@H]1OC(c2ccc(OCCCO)cc2)=N[C@]1(CCS(=O)(=O)c1ccccc1)C(=O)NCCN1CCOCC1
- composite z-score [1]: 1.53
- z-score [2]: 0.36 (inactive)
- z-score [3]: 0.517 (inactive)
- z-score [4]: 0.766 (inactive)
- composite z-score [5]: 3.37
- z-score [6]: 0.283 (inactive)
- composite z-score [7]: 0.0542
- composite z-score [8]: 1.78
- composite z-score [9]: 1.04
- composite z-score [10]: 0.208
- composite z-score [11]: 0.916
- composite z-score [12]: 0.934
- composite z-score [13]: 0.952
- z-score [14]: -0.406 (inactive)
- composite z-score [15]: 1.42
- composite z-score [16]: 1.05
- composite z-score [17]: 0.778
- composite z-score [18]: 1.46
- composite z-score [19]: 0.535
- composite z-score [20]: 0.745

SMILES: C=CCNC(=O)[C@H]1[C@@H]2C(=O)O[C@@H](c3ccccc3)[C@@H](c3ccccc3)N2[C@@H](c2ccc(OCCO)cc2)[C@]12C(=O)Nc1ccc(C#CC3=CCCCC3)cc12
- composite z-score [1]: 1.55
- z-score [2]: 2.28 (inactive)
- z-score [3]: 1.46 (inactive)
- z-score [4]: 4.72 (inactive)
- composite z-score [5]: 2.89
- z-score [6]: 1.53 (inactive)
- composite z-score [7]: -0.109
- composite z-score [8]: 0.673
- composite z-score [9]: 1.15
- composite z-score [10]: -0.147
- composite z-score [11]: 1.25
- composite z-score [12]: -0.488
- composite z-score [13]: 0.171
- z-score [14]: -1.24 (inactive)
- composite z-score [15]: 0.929
- composite z-score [16]: 1.05
- composite z-score [17]: 0.293
- composite z-score [18]: 0.881
- composite z-score [19]: 0.183
- composite z-score [20]: 0.543

Reference: PubChem BioAssay
